Values joined by “and” are separate entries in the source; they are usually repeats but may differ in a detail not shown here. Equal entries are not always repeated. Active and inactive are the calls of the source.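 Rule for the calls, unless noted: active = inhibition at or above 50% relative to wild type and mutant plate controls; inactive = inhibition below 50%.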
Legend:
[1] = inhibitors of TNFa-induced NFkB p65 translocation, primary screen, imaging, HUVEC, MLSMR starter and 10KST1 sets (AID 438;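 active = inhibition above 20% together with a positive visual image hit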;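 note: compound added about 3h40 before a 20 min TNFalpha stimulation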;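 for inhibition: signal is the nuclear over cytoplasmic p65 intensity ratio per well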); conditions: HUVEC TNFa-induced p65 nuclear translocation; cell count: measured here: nuclei count (cytotoxicity indicator), at 2.08 µM; inhibition: at 2 µM, stronger effect = higher value, 0% TNFa-plus-vehicle, 100% no-TNFa wells
[2] = inhibitors of mutant huntingtin aggregation, primary screen, imaging, exon1htt(103Q)mCFP cells, high-content imaging (AID 483;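 active = visual image review flags a hit and inhibition of aggregation exceeds 20%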;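 note: compound exposure lasted 3 days before fixation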;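 for nuclei count: percent of the per-plate median nuclei count of sample wells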); conditions: exon1htt(103Q)mCFP cell line, aggregate imaging, at 2 µM; inhibition of aggregation: stronger effect = higher value; nuclei count: measured here: cell count, toxicity
[3] = inhibitors of E-selectin induction by TNFa, primary screen, imaging, HUVEC, immunofluorescence, MLSMR starter and 10KST1 sets (AID 487;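 active = visually confirmed hit in the image check and inhibition above 20%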;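 for inhibition: signal is fraction of cell area covered by stained E-selectin grains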;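 for nuclei count: 100% = median nuclei count of all wells on the same plate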); conditions: HUVEC TNFalpha-induced E-selectin immunofluorescence imaging, at 2 µM; inhibition: stronger effect = higher value; nuclei count: measured here: cell number, toxicity
[4] = DUSP6 inhibitors restoring Erk phosphorylation by chemical complementation, primary imaging in DUSP6-transfected HeLa (AID 609;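 active = compounds giving at least 50% inhibition in the cell-based MKP-3 phosphatase rescue imaging test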;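 for inhibition: phospho-Erk level distribution per well compared with pooled transfected vehicle control wells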); conditions: HeLa MKP-3 transfected, phospho-Erk imaging KS statistic, at 10 µM, cells stimulated with TPA for 15 min
[5] = target: Dual specificity protein phosphatase 6 (Homo sapiens) (UniProt Q16828); assay: as above; conditions: HeLa MKP-3 transfected, phospho-Erk imaging KS statistic; at 10 µM; stronger effect = higher value; cells stimulated with TPA for 15 min
Chain of Dual specificity protein phosphatase 6 (Homo sapiens) (Q16828 whole entry, looked up): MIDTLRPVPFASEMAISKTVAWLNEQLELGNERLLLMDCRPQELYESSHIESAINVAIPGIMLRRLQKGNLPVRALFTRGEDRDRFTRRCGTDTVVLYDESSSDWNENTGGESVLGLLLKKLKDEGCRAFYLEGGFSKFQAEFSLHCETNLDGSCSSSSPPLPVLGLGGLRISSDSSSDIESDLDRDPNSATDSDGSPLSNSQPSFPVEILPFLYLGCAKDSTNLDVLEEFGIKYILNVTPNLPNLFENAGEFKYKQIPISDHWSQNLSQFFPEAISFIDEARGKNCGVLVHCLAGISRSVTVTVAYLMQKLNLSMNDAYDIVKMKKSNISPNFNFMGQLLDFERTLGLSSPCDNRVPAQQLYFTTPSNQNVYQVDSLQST

[6] = target: Voltage-gated potassium channel subunit beta-2 (Rattus norvegicus) (UniProt P62483); assay: KvBeta enzyme negative modulators, primary screen, biochemical, NADPH fluorescence (AID 622;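 active = fluorescence slope higher than the sample average by over 3 SD, cut at about -0.22 in these data, passing the limit was not always enough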;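 note: slope of raw intensity against log time taken from 70 to 1610 s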); conditions: recombinant KvBeta, 4-cyanobenzaldehyde reduction, at 10 µM, stronger effect = higher value
Chain of Voltage-gated potassium channel subunit beta-2 (Rattus norvegicus) (P62483 whole entry, looked up): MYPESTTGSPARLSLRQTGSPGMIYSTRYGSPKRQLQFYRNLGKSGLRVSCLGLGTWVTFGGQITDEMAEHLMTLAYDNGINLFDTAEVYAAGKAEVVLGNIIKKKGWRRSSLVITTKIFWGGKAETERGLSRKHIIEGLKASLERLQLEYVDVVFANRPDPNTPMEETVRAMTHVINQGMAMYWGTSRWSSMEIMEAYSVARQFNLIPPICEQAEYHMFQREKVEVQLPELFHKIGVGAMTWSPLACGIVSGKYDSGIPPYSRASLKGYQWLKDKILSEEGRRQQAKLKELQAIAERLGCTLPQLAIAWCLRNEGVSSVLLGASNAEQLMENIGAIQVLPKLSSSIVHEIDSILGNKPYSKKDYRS

[7] = target: Voltage-gated potassium channel subunit beta-2 (Rattus norvegicus) (UniProt P62483); assay: KvBeta positive modulators, primary screen, biochemical, NADPH fluorescence (AID 623;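 active = NADPH fluorescence slope more negative than the mean of all samples by about 3 SD, 99.7% confidence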;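 note: fluorescence intensity change per second fitted from 20 to 320 s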); conditions: Recombinant KvBeta, NADPH fluorescence decrease slope, 10 min; at 10 µM; stronger effect = lower value
[8] = target: Alpha-2C adrenergic receptor (Homo sapiens) (UniProt P18825); assay: modulators of alpha2C/GIRK thallium flux, primary screen, cell-based, HEK293 alpha2C/GIRK1/2 (AID 624;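 active = fluorescence slope after compound addition differing from the mean of all screened samples at 99.7% confidence, in either direction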;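 note: slope of fluorescence ratio to pre-addition baseline per second over 15 to 24 s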); conditions: thallium flux BTC fluorescence, at 10 µM, actives lie on both sides
Chain of Alpha-2C adrenergic receptor (Homo sapiens) (P18825 whole entry, looked up): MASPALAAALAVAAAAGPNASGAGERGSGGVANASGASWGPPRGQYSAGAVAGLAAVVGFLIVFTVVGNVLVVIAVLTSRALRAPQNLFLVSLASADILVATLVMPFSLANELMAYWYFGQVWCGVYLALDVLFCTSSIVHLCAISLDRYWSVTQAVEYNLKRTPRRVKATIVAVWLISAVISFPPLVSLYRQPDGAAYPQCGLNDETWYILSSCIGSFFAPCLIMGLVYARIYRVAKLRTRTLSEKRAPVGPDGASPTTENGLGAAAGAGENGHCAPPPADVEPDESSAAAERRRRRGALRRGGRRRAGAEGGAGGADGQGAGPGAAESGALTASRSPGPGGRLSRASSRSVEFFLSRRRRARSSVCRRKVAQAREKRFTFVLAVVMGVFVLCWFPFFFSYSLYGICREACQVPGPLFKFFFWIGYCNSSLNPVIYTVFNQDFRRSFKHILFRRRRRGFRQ

[9] = target: Muscarinic acetylcholine receptor M4 (Homo sapiens) (UniProt P08173); assay: compounds altering M4/GIRK thallium flux, either direction, primary screen, M4 allosteric agonist project, cell-based, HEK293 M4/GIRK, BTC-AM (AID 625;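 active = fluorescence slope after compound addition differing from the mean of all tested samples at 99.7% confidence, mostly higher but some lower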;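 note: thallium influx through GIRK channels coupled to M4 in HEK293 cells with BTC-AM dye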); conditions: at 10 µM, actives lie on both sides
Chain of Muscarinic acetylcholine receptor M4 (Homo sapiens) (P08173 whole entry, looked up): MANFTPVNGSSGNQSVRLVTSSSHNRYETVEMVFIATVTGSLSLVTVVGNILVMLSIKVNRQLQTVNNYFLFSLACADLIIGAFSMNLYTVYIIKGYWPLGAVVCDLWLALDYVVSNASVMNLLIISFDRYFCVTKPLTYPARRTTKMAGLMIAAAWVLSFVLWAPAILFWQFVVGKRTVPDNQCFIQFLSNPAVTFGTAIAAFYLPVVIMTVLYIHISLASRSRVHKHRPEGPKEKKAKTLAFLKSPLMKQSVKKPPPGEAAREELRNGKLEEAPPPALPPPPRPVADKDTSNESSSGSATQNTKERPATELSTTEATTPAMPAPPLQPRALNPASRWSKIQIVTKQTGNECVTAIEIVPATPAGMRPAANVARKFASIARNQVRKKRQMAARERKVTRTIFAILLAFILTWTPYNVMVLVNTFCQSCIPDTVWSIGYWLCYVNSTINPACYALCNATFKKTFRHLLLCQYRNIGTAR

[10] = inhibitors of larval lipid processing in zebrafish, primary screen, whole organism, PED6 fluorescence, gall bladder and intestine (AID 686;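 active = a full or partial loss of lipid-probe fluorescence in the fish gall bladder, intestine or both, judged by eye; inactive = no fluorescence loss, or compound toxic to the fish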;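 note: larvae 5 to 7 days old with five fish per well; signal comes from phospholipase A2 cleavage of quenched PED6 carried via bile; overnight exposure to compound and PED6 before scoring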); conditions: Zebrafish larvae PED6 lipid processing, fluorescence scoring; screened at 20 µM (by protocol)
[11] = inhibitors of Chlamydomonas gravitaxis, primary screen, whole organism, Chlamydomonas reinhardtii, WT vs cilia-less mutant, absorbance, 96-well (AID 463189); conditions: OD600 absorbance, 2 days, at 10 µM, stronger effect = higher value;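 note: 0% = wild type cc124 cells in DMSO and 100% = ciliumless bld1 mutant cells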
[12] = inhibitors of Sendai virus-induced IRF3 signaling, primary screen, TLR/RLR signaling modifier project, cell-based, Sendai virus stimulus, luciferase, 10K MLSCN set (AID 602276;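 active = inhibition at or above 50% at 10 µM; inactive = inhibition below 50%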;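 note: firefly luciferase from ISG56 promoter only with Renilla not read in this screen; 0% = Sendai virus plus DMSO and 100% = medium plus DMSO without virus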); conditions: HEK293 RL24 IRF3 luciferase reporter, at 10 µM, stronger effect = higher value
[13] = inhibitors of poly I:C-induced TLR3 signaling, primary screen, cell-based, poly I:C stimulus, luciferase, 10K MLSCN set (AID 602277;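 active = inhibition of the reporter signal at or above 50%; inactive = inhibition below 50%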); conditions: HEK293-TLR3 RL24 IRF3 luciferase reporter, at 10 µM, stronger effect = higher value
[14] = measured here: cell density z-score
[15] = measured here: nuclear c-Myc green intensity z-score
[16] = measured here: nuclear pErk red intensity z-score, stronger effect = higher value

Structure (SMILES) | cell count [1] | inhibition [1] | inhibition of aggregation [2] | nuclei count [2] [%] | inhibition [3] | nuclei count [3] [%] | z-score [4, 14] | z-score [4, 15] | z-score [4, 16] | inhibition [5] | fluorescence slope [6] | NADPH fluorescence slope [7] | slope [8] | fluorescence slope [9] | outcome [10] | inhibition [11] | inhibition [12] | inhibition [13]
Cc1cc(/C=c2/sc3nc4ccccc4n3c2=O)c(C)n1-c1ccccn1 | 477 | -8.3% (inactive) | -17% (inactive) | 105 | -51.9% (inactive) | 114 | 0.162 | 1.46 | -0.242 | 1.04% (inactive) | -0.436 (inactive) | -8.3e-05 (inactive) | 0.00546 (inactive) | 0.00476 (inactive) | inactive | -7.65% (inactive) | 58.3% (active) | 93% (active)
C=CCSc1nnc2n(CCc3ccccc3)c(=O)c3c4c(sc3n12)COC(C)(C)C4 | 492 | -1.7% (inactive) | 3.5% (inactive) | 115 | -100% (inactive) | 135 | 1.51 | -1.62 | -0.504 | 9.91% (inactive) | -0.35 (inactive) | -1.2e-05 (inactive) | 0.00563 (inactive) | 0.0058 (inactive) | inactive | 28.7% (inactive) | 0.226% (inactive) | -17.3% (inactive)
CCCC1Cc2c(sc3ncnc(N)c23)CO1 (configuration not stated) | 492 | -5.3% (inactive) | -8% (inactive) | 80.5 | -49.3% (inactive) | 139 | -0.574 | -0.569 | 0.241 | -1.98% (inactive) | -0.411 (inactive) | -4.2e-05 (inactive) | 0.00633 (inactive) | 0.00429 (inactive) | inactive | 1.24% (inactive) | -2.55% (inactive) | 5.36% (inactive)
Cc1nnc(NCc2n[nH]c(=O)c3ccccc23)c2ccccc12 | 459 | -4.7% (inactive) | -19.6% (inactive) | 51.5 | -23.8% (inactive) | 118 | -2.3 | 1.26 | 1.58 | 7.21% (inactive) | -0.502 (inactive) | -0.000115 (inactive) | 0.00499 (inactive) | 0.0052 (inactive) | inactive | -15.8% (inactive) | 4.22% (inactive) | -7.48% (inactive)
CCSc1nnc(NC(=O)C(CC)(C(F)(F)F)C(F)(F)F)s1 | 702 | 0.2% (inactive) | -6.4% (inactive) | 106 | -53.9% (inactive) | 124 | 0.12 | -0.276 | 0.239 | -9.53% (inactive) | -0.447 (inactive) | -4.4e-05 (inactive) | 0.00447 (inactive) | 0.00559 (inactive) | inactive | 21.1% (inactive) | -0.9% (inactive) | -31.4% (inactive)
CCOC(=O)c1ccc(N2C(=O)CC(Sc3nnc(C)s3)C2=O)cc1 (configuration not stated) | 627 | -1.6% (inactive) | -10.1% (inactive) | 98 | -62.1% (inactive) | 104 | 0.196 | -1.44 | -0.8 | -5.81% (inactive) | -0.471 (inactive) | -1.4e-05 (inactive) | 0.0059 (inactive) | 0.00572 (inactive) | inactive | 30.9% (inactive) | 1.68% (inactive) | 7% (inactive)
Cc1ccc(SCc2[nH]nc3c2C(c2ccc(C)o2)C(C#N)=C(N)O3)cc1 (configuration not stated) | 571 | -2.5% (inactive) | 15.4% (inactive) | 62.4 | -2.7% (inactive) | 91.7 | -2.32 | 1.82 | 1.99 | 24% (inactive) | -0.515 (inactive) | -5.6e-05 (inactive) | 0.0059 (inactive) | 0.00561 (inactive) | inactive | 25.7% (inactive) | -13.7% (inactive) | -11.1% (inactive)
Cc1cc(N2C(=O)C(=O)/C(=C(/O)c3ccc(F)cc3)C2c2ccc(F)cc2)no1 (configuration not stated) | 430 | -7.1% (inactive) | 10.1% (inactive) | 60.9 | -108% (inactive) | 122 | -1.41 | 1.25 | 1.07 | 1.04% (inactive) | -0.407 (inactive) | -3.1e-05 (inactive) | 0.00571 (inactive) | 0.0056 (inactive) | inactive | 0.694% (inactive) | 14.8% (inactive) | 7.49% (inactive)
Cc1cn2c(-c3ccncc3)nnc2s1 | 443 | -7.7% (inactive) | 5.7% (inactive) | 88.7 | -73.4% (inactive) | 142 | 1.88 | 0.607 | -1.91 | 22.3% (inactive) | -0.491 (inactive) | -0.000121 (inactive) | 0.0059 (inactive) | 0.00508 (inactive) | inactive | -0.946% (inactive) | 4.57% (inactive) | 19.6% (inactive)
C=C(C)C1Cc2c(C)nn(-c3nc(C)cc(C)n3)c2C1 (configuration not stated) | 462 | -2.7% (inactive) | 5% (inactive) | 84.7 | -50.5% (inactive) | 121 | 0.411 | 1.2 | 0.938 | 1.98% (inactive) | -0.396 (inactive) | -3.5e-05 (inactive) | 0.00521 (inactive) | 0.00615 (inactive) | inactive | 51.6% (active) | 11.3% (inactive) | 16.4% (inactive)
CS(=O)(=O)Nc1ccc([N+](=O)[O-])cc1Oc1ccccc1 | 692 | -0.7% (inactive) | 0% (inactive) | 95.3 | -24.1% (inactive) | 124 | -0.515 | 1.09 | -0.635 | 11.3% (inactive) | -0.557 (inactive) | -3.9e-05 (inactive) | 0.00467 (inactive) | 0.00499 (inactive) | active; no signal in intestine only | 9.15% (inactive) and 12.1% (inactive) | 15% (inactive) | 15.8% (inactive)
CN1C(=O)c2c(sc3c2CCCC3)NC1c1ccccc1O (configuration not stated) | 432 | -5.1% (inactive) | -1.6% (inactive) | 97.6 | -128% (inactive) | 136 | 1.59 | -1.82 | 0.821 | -2.59% (inactive) | -0.47 (inactive) | -0.000117 (inactive) | 0.00476 (inactive) | 0.00402 (inactive) | inactive | 15.4% (inactive) | -8.68% (inactive) | -24.4% (inactive)
CCN(CC)C(=O)c1sc2nc(-c3cccs3)cc(-c3cccs3)c2c1N | 443 | -1.7% (inactive) | 0.6% (inactive) | 90 | -166% (inactive) | 121 | 1.5 | -1.58 | -0.775 | 9.61% (inactive) | 1.5e-14 (active) | 0 (inactive) | 0.00378 (inactive) | -0.00241 (active) | active; no signal in gallbladder and intestine | 15.5% (inactive) | 20.8% (inactive) | 23.7% (inactive)
CN1CCN(c2nc3c(c(=O)n(C)c(=O)n3C)n2Cc2cccc3ccccc23)CC1 | 371 | 4.9% (inactive) | 6.9% (inactive) | 109 | -77.4% (inactive) | 102 | -0.546 | -0.191 | 0.82 | -13.1% (inactive) | -0.457 (inactive) | -6.9e-05 (inactive) | 0.00582 (inactive) | 0.0044 (inactive) | inactive | 28.5% (inactive) | 9.16% (inactive) | 19.8% (inactive)
CCOC(=O)C1CCN(C(C)=C2C(=O)c3ccccc3C2=O)CC1 | 476 | -0.3% (inactive) | -15.9% (inactive) | 104 | -21.4% (inactive) | 95.3 | -0.165 | 0.853 | 0.114 | 7.73% (inactive) | -0.418 (inactive) | -3.2e-05 (inactive) | 0.00587 (inactive) | 0.0035 (inactive) | inactive | 25.7% (inactive) | 6.04% (inactive) | 16.6% (inactive)
Cc1cc(/C=N\O)c(C)n1-c1ccncc1 | 547 | -1.1% (inactive) | 7.2% (inactive) | 92.6 | -50.3% (inactive) | 120 | -0.413 | 0.337 | 0.578 | 9.82% (inactive) | -0.47 (inactive) | -0.000127 (inactive) | 0.00523 (inactive) | 0.00493 (inactive) | inactive | 19.4% (inactive) | 20.1% (inactive) | 25.1% (inactive)
Cc1cc(C)n(Cc2cc(C)c(Cn3nc(C)cc3C)cc2C)n1 | 622 | 0.2% (inactive) | 15.4% (inactive) | 102 | -44.5% (inactive) | 137 | 0.927 | 1.3 | 1.6 | 1.63% (inactive) | -0.434 (inactive) | -0.000128 (inactive) | 0.00432 (inactive) | 0.00602 (inactive) | inactive | -0.144% (inactive) | 8.11% (inactive) | 0.814% (inactive)
O=C(Nc1ccccc1C(=O)NCCCn1ccnc1)c1ccccc1 | 440 | -10.6% (inactive) | 9.5% (inactive) | 110 | -58.9% (inactive) | 90.3 | 0.245 | 0.366 | -0.747 | 3.97% (inactive) | -0.353 (inactive) | 1.7e-06 (inactive) | 0.00553 (inactive) | 0.00574 (inactive) | inactive | -14.6% (inactive) | 12.2% (inactive) | 22.1% (inactive)
C/C(=N\O)C(=O)NCCCNCCCN(C)C | 609 | -2.7% (inactive) | -14.3% (inactive) | 109 | -42% (inactive) | 115 | -1.26 | 0.664 | -0.264 | -3.95% (inactive) | -0.495 (inactive) | -5.8e-05 (inactive) | 0.0053 (inactive) | 0.00686 (inactive) | inactive | -5.12% (inactive) | 15.3% (inactive) | 20.9% (inactive)

— PubChem BioAssay
